PubChem BioAssay (NCI)
This is part of a sample that, as a whole, favours compounds with a hit. Of some 83,000 tested, about 20% had one in any assay.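 How to read the values: 0–100, growth inhibition (40 = 60% inhibited); 0, no net growth; -100 to 0, cell death (-40 = 40% of starting cells died; -100 = all dead).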 Values without a mark were called inactive. Active and inactive are the calls of the source. Rule for the calls: active = growth percent below 10; inactive = the rest.

How the values were obtained:
Test in all cases: NCI-60 one-dose screen, 48 h (100 = growth as untreated, 0 = no growth, -100 = all killed)
Settings in all cases: 10 µM unless noted
[1] = tested on: DU-145 prostate
[2] = tested on: K-562 leukemia
[3] = tested on: MALME-3M melanoma
[4] = tested on: MDA-MB-231 breast
[5] = tested on: RXF 393 renal
[6] = tested on: SF-268 CNS
[7] = tested on: SF-295 CNS
[8] = tested on: SF-539 CNS
[9] = tested on: UACC-257 melanoma
[10] = tested on: M14 melanoma
[11] = tested on: HCT-15 colon
[12] = tested on: HT29 colon
[13] = tested on: SNB-75 CNS
[14] = tested on: SNB-19 CNS
[15] = tested on: U251 CNS
[16] = tested on: PC-3 prostate
[17] = tested on: SK-MEL-5 melanoma
[18] = tested on: UACC-62 melanoma
[19] = tested on: SK-MEL-28 melanoma
[20] = tested on: LOX IMVI melanoma

| SMILES | growth [1] | growth [2] | growth [3] | growth [4] | growth [5] | growth [6] | growth [7] | growth [8] | growth [9] | growth [10] | growth [11] | growth [12] | growth [13] | growth [14] | growth [15] | growth [16] | growth [17] | growth [18] | growth [19] | growth [20] |
| --- | --- | --- | --- | --- | --- | --- | --- | --- | --- | --- | --- | --- | --- | --- | --- | --- | --- | --- | --- | --- |
| COc1ccc(-c2cc(-c3nnc(SCC(=O)Nc4ccc(C(C)=O)cc4)n3-c3ccccc3)c3ccccc3n2)cc1OC | 110% | 110% | 97.2% | 105% | 115% | 89.9% | 98.7% | 97.4% | 87.1% | 93.7% | 102% | 94.7% | 102% | 113% | 101% | 98.7% | 109% | 111% | 113% | – |
| C/C(=C\CCc1ccoc1)CC/C=C(\C)CCCN1CCOCC1 | 73.9% | 20.6% | 55.8% | 43.7% | 50.1% | 72.6% | 67.8% | 78.2% | 53.4% | 62.6% | 23.8% | 22.7% | 60.9% | 67.5% | 44.3% | 55.9% | 15.6% | 62.5% | 80.4% | – |
| Cc1ccccc1NC(=O)NC(CC(N)=O)c1ccc2c(c1)nc(-c1cccc(Oc3ccc(C(C)(C)C)cc3)c1)n2CCCN1CCCCC1C (stereo unspecified) | 68.2% | -44.6% (active) | -52.6% (active) | 28.1% | 25.1% | 46.7% | 83.5% | 13.1% | -71.3% (active) | -81.8% (active) | 92.3% | -34.6% (active) | 62.5% | 46.2% | -74.2% (active) | 29.7% | -73% (active) | 82.7% | -71.7% (active) | – |
| O=C(O)CCC(=O)OC[C@@H](NC(=O)C(Cl)Cl)[C@H](O)c1ccc([N+](=O)[O-])cc1 | 110% | 98.6% | 96% | 103% | 104% | 109% | 101% | 100% | 104% | 98% | 93.9% | 95.8% | 88% | 99.4% | 99.3% | 87.5% | 89.8% | 98% | 106% | – |
| COCCOCCOCCOCCOc1ccc2c(c1)C(=O)c1nc3ncccc3c(=O)n1-2 | -95.1% (active) | -92% (active) | -96.2% (active) | 23.8% | -72% (active) | -19.2% (active) | -97% (active) | -89.6% (active) | -83.9% (active) | -90.4% (active) | -95.6% (active) | -39.3% (active) | -61.1% (active) | -87% (active) | -63.6% (active) | -8.58% (active) | -100% (active) | -97.2% (active) | -75.3% (active) | – |
| COc1cc(-c2nc3sc4c(c3c(=O)[nH]2)CCCCCC4)cc(OC)c1OC | 12.1% | 5.92% (active) | 25.6% | 7.21% (active) | 0.561% (active) | 27.2% | 13.7% | -5.36% (active) | 63.7% | 23.1% | 24.8% | 10.5% | -0.669% (active) | 21.2% | 25.8% | 38% | 8.73% (active) | 19.1% | 51.6% | – |
| O=C(Nc1nc2c(C(F)(F)F)cccc2s1)c1cc(Cl)ccc1O | 23% | 5.1% (active) | -24.8% (active) | -13.2% (active) | -5.36% (active) | 21.2% | -21.2% (active) | 15% | -23.7% (active) | 8.01% (active) | 12.3% | 0.653% (active) | 14% | 10.2% | 3.11% (active) | 3.52% (active) | – | -37.3% (active) | 28.6% | 5.52% (active) |
| C/C(=C\CCc1ccoc1)CC/C=C(\C)CCCNc1ccc(F)cc1 | 101% | 68.6% | 88.2% | 72.9% | 101% | 90.1% | 102% | 89.6% | 99.7% | 103% | 93.3% | 78.8% | 94.3% | 97.7% | 94.2% | 94.9% | 99.9% | 83.8% | 96.6% | – |
| CC(C)C[C@H](NC(=O)/C=C/Cn1ccc2ccccc2c1=O)B(O)O | 40.6% | 35.8% | -30% (active) | 35.1% | 8.46% (active) | 24.6% | 26.8% | 15.1% | 43.2% | 21.1% | 67.5% | 8.43% (active) | 50.2% | 56.2% | 55.8% | 79.1% | 23.5% | 17% | 50.8% | – |
| Oc1ccc(/C=N/Nc2nc3ccccc3s2)c(O)c1 | 32.4% | 30% | 52.4% | 41.9% | 53.9% | 21.6% | 36.4% | 34.5% | 37.4% | 27.1% | 30.9% | 67.3% | 28.5% | 52.5% | 25.4% | 32.5% | 40.8% | 35.8% | 50.7% | – |
| CCOC(=O)CCN(c1c(Cl)ssc1=O)C(C)C | 100% | 106% | 111% | 104% | 87.8% | 113% | 119% | 97.7% | 95.5% | 84.7% | 113% | 102% | 97.8% | 109% | 101% | 101% | 97.7% | 97.8% | 93.4% | 94.4% |
| Cc1cc(C)c(C(=O)c2cccs2)c(C)c1 | 111% | 98.4% | 110% | 107% | 110% | 104% | 122% | 106% | 99.3% | 103% | 102% | 98.4% | 86.2% | 99.6% | 97.5% | 89.5% | 109% | 97% | 114% | – |
| O=C(NCCNC(=O)Oc1cccc2ccccc12)Oc1cccc2ccccc12 | 112% | 102% | 141% | 68.8% | 104% | 83.9% | 111% | 101% | 88.3% | 107% | 99.6% | 108% | 89.5% | 94.5% | 116% | 78.5% | 85.9% | 91.1% | 128% | – |
| Cn1cnc([N+](=O)[O-])c1Sc1nc(N)nc2nc[nH]c12 | 25.7% | 4.56% (active) | 68.8% | 29.6% | 44.8% | 29% | -2.69% (active) | 16.4% | 45.3% | 14.4% | 50.3% | 47.2% | 31.3% | 101% | 63.6% | 56.2% | 79.3% | 7.35% (active) | 84.4% | – |
| COc1ccc(-c2nc3sc4c(c3c(=O)[nH]2)CCCCCC4)cc1 | 66.6% | 17.8% | 8.18% (active) | 52.6% | 28.4% | 48.6% | 43.6% | 65.1% | 64% | 33.7% | 27.7% | 14.3% | 49.4% | 66% | 46.8% | 70.2% | 53.1% | 24.6% | 62.1% | – |
| O=C(CC(C(=O)c1ccccc1)N1CCN(Cc2ccccc2)CC1)c1ccccc1 (stereo unspecified) | 86.2% | 19.5% | 110% | 96% | 95% | 106% | 109% | 93.8% | 93.7% | 77.9% | 57% | 54.7% | 91.7% | 99.4% | 74.9% | 93.8% | 103% | 101% | 112% | 73.4% |
